The whole screen tested about 5,500 compounds, of which about 2,000 (36%) were called active. About 18% were inconclusive and are not listed. Cut-off read from the data, not from the text of the source: active = normalized growth mostly below about 0.91 (no sharp cut-off); inconclusive = no clear call, values can overlap the other calls; inactive = mostly above about 0.92. The list shows a part of the results.
Assay: chemical genetic growth profiling, strain panel (AID 1159580);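 note: tested at 20 µM; growth read once vehicle control cultures reached saturation at 30 °C; 1 = growth at the plate median or of vehicle wells; lower values mean less growth of the strain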
Settings: growth OD

Measured: normalized growth

CC1C(=O)OC2C1CCC1(C)C=CC(=O)C3(C)OC213 (stereo unspecified)
inactive: S. cerevisiae deletion strains, locus YAL013W, strain DEP1, hits give low values 0.968 | S. cerevisiae deletion strains, locus YBR021W, strain FUR4, hits give low values 1.01 | S. cerevisiae deletion strains, locus YBR229C, strain ROT2, hits give low values 1.01 | S. cerevisiae deletion strains, locus YCL029C, strain bik1, hits give low values 1.01 | S. cerevisiae deletion strains, locus YDL035C, strain GPR1, hits give low values 1.02 | S. cerevisiae deletion strains, locus YDL074C, strain BRE1, hits give low values 0.974 | S. cerevisiae deletion strains, locus YDL101C, strain DUN1, hits give low values 1 | S. cerevisiae deletion strains, locus YDL134C, strain PPH21, hits give low values 0.999 | S. cerevisiae deletion strains, locus YDL185W, strain tfp1, hits give low values 1.01 | S. cerevisiae deletion strains, locus YDL192W, strain arf1, hits give low values 0.999 | S. cerevisiae deletion strains, locus YDR101C, strain arx1, hits give low values 0.989 | S. cerevisiae deletion strains, locus YDR150W, strain NUM1, hits give low values 1 | S. cerevisiae deletion strains, locus YDR162C, strain NBP2, hits give low values 0.985 | S. cerevisiae deletion strains, locus YDR318W, strain mcm21, hits give low values 1.01 | S. cerevisiae deletion strains, locus YDR388W, hits give low values 1 | S. cerevisiae deletion strains, locus YDR502C, strain sam2, hits give low values 0.985 | S. cerevisiae deletion strains, locus YEL061C, strain CIN8, hits give low values 1.02 | S. cerevisiae deletion strains, locus YER110C, hits give low values 1.01 | S. cerevisiae deletion strains, locus YER155C, strain BEM2, hits give low values 1 | S. cerevisiae deletion strains, locus YER167W, strain BCK2, hits give low values 1.02 | S. cerevisiae deletion strains, locus YGL078C, strain dbp3, hits give low values 1 | S. cerevisiae deletion strains, locus YGL086W, strain mad1, hits give low values 1.01 | S. cerevisiae deletion strains, locus YGL248W, strain PDE1, hits give low values 1.01 | S. cerevisiae deletion strains, locus YGR078C, strain PAC10, hits give low values 0.989 | S. cerevisiae deletion strains, locus YGR135W, strain pre9, hits give low values 0.976 | S. cerevisiae deletion strains, locus YGR229C, strain SMI1, hits give low values 0.999 | S. cerevisiae deletion strains, locus YGR252W, strain gcn5, hits give low values 1.01 | S. cerevisiae deletion strains, locus YHR030C, strain SLT2, hits give low values 1.01 | S. cerevisiae deletion strains, locus YHR079C, strain IRE1 (second series), hits give low values 1.02 | S. cerevisiae deletion strains, locus YHR094C, strain hxt1, hits give low values 0.999 | S. cerevisiae deletion strains, locus YHR129C, strain ARP1, hits give low values 1.02 | S. cerevisiae deletion strains, locus YHR200W, strain rpn10, hits give low values 1 | S. cerevisiae deletion strains, locus YIL066C, strain RNR3, hits give low values 0.999 | S. cerevisiae deletion strains, locus YIL073C, strain SPO22, hits give low values 1.09 | S. cerevisiae deletion strains, locus YIL125W, strain kgd1, hits give low values 1.01 | S. cerevisiae deletion strains, locus YIR030C, strain dcg1, hits give low values 1 | S. cerevisiae deletion strains, locus YJL095W, strain BCK1, hits give low values 0.988 | S. cerevisiae deletion strains, locus YJL134W, strain LCB3, hits give low values 1.01 | S. cerevisiae deletion strains, locus YJL168C, strain set2, hits give low values 1.01 | S. cerevisiae deletion strains, locus YJL187C, strain SWE1 (second series), hits give low values 1.01 | S. cerevisiae deletion strains, locus YJR043C, strain POL32, hits give low values 1.06 | S. cerevisiae deletion strains, locus YJR075W, strain HOC1, hits give low values 1 | S. cerevisiae deletion strains, locus YKL009W, strain mrt4, hits give low values 1.02 | S. cerevisiae deletion strains, locus YKL068W, hits give low values 1 | S. cerevisiae deletion strains, locus YKL085W, strain MDH1 (second series), hits give low values 1.04 | S. cerevisiae deletion strains, locus YKL085W, strain MDH1, hits give low values 1.04 | S. cerevisiae deletion strains, locus YKL190W, strain CNB1, hits give low values 1.01 | S. cerevisiae deletion strains, locus YKR001C, strain vps1, hits give low values 1 | S. cerevisiae deletion strains, locus YLR039C, strain RIC1, hits give low values 1.01 | S. cerevisiae deletion strains, locus YLR058C, strain SHM2, hits give low values 1.01 | S. cerevisiae deletion strains, locus YLR102C, strain apc9, hits give low values 1.01 | S. cerevisiae deletion strains, locus YLR262C, strain YPT6, hits give low values 0.996 | S. cerevisiae deletion strains, locus YLR268W, strain sec22, hits give low values 0.959 | S. cerevisiae deletion strains, locus YLR330W, strain CHS5, hits give low values 1.01 | S. cerevisiae deletion strains, locus YLR342W, strain FKS1 (second series), hits give low values 1.06 | S. cerevisiae deletion strains, locus YLR371W, strain rom2, hits give low values 1.01 | S. cerevisiae deletion strains, locus YLR418C, strain cdc73, hits give low values 0.963 | S. cerevisiae deletion strains, locus YML016C, strain PPZ1, hits give low values 1 | S. cerevisiae deletion strains, locus YML032C, strain rad52, hits give low values 1.01 | S. cerevisiae deletion strains, locus YML124C, strain tub3, hits give low values 1 | S. cerevisiae deletion strains, locus YMR078C, strain ctf18, hits give low values 1 | S. cerevisiae deletion strains, locus YMR223W, strain ubp8, hits give low values 1.01 | S. cerevisiae deletion strains, locus YMR263W, strain SAP30, hits give low values 0.982 | S. cerevisiae deletion strains, locus YMR307W, strain GAS1, hits give low values 1.02 | S. cerevisiae deletion strains, locus YNL067W, strain RPL9B, hits give low values 0.97 | S. cerevisiae deletion strains, locus YNL128W, strain TEP1, hits give low values 1 | S. cerevisiae deletion strains, locus YNL153C, strain GIM3, hits give low values 0.989 | S. cerevisiae deletion strains, locus YNL233W, strain BNI4, hits give low values 1.01 | S. cerevisiae deletion strains, locus YNL250W, strain rad50, hits give low values 0.999 | S. cerevisiae deletion strains, locus YNL271C, strain bni1, hits give low values 1.01 | S. cerevisiae deletion strains, locus YNL298W, strain CLA4, hits give low values 0.99 | S. cerevisiae deletion strains, locus YNL307C, strain MCK1, hits give low values 1.02 | S. cerevisiae deletion strains, locus YNL322C, strain KRE1, hits give low values 1 | S. cerevisiae deletion strains, locus YNR052C, strain pop2, hits give low values 1.02 | S. cerevisiae deletion strains, locus YOL006C, strain TOP1, hits give low values 0.926 | S. cerevisiae deletion strains, locus YOL012C, strain htz1 1.83 | S. cerevisiae deletion strains, locus YOL147C, strain pex11, hits give low values 1.01 | S. cerevisiae deletion strains, locus YOR061W, strain CKA2, hits give low values 1.01 | S. cerevisiae deletion strains, locus YOR069W, strain VPS5, hits give low values 1.01 | S. cerevisiae deletion strains, locus YOR136W, strain idh2, hits give low values 1.01 | S. cerevisiae deletion strains, locus YOR144C, strain elg1, hits give low values 0.997 | S. cerevisiae deletion strains, locus YOR184W, strain ser1, hits give low values 1.01 | S. cerevisiae deletion strains, locus YOR316C, strain cot1, hits give low values 1.01 | S. cerevisiae deletion strains, locus YPL055C, strain LGE1, hits give low values 0.974 | S. cerevisiae deletion strains, locus YPL241C, strain CIN2, hits give low values 1.01 | S. cerevisiae deletion strains, locus YPR119W, strain clb2, hits give low values 0.996 | S. cerevisiae deletion strains, locus YPR141C, strain kar3, hits give low values 0.998 | S. cerevisiae deletion strains, locus YPR163C, strain tif3, hits give low values 1.01 | S. cerevisiae deletion strains, locus YPR167C, strain met16, hits give low values 1 | S. cerevisiae deletion strains, strain wtn01, hits give low values 0.996 | S. cerevisiae strains, strain wild type, hits give low values 1.01

— PubChem BioAssay AID1159580 (chemical genetic matrix, 2015)
